From the supplement of paper PMC6555819

How the values were obtained:
Experiment in all cases: PBM binding z-score (relative to random genomic background probes); higher = stronger binding; sequences stand for … in GC…GCGATTGACAGCGTAGAATGAAGG
[1] = system: FXR:RXRa (NR concentration 270 nM, RXRa partner concentration 90 nM)
Method in brief: (§1)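 Ligand-free nuclear receptor dimers were bound for 1 h to custom Agilent 4×180K protein-binding microarrays. Detection used antibodies against each partner (one per run). Binding z-scores rest on regression-normalized fluorescence, with random background probes as the reference.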

[2] = system: LXRa:RXRa (NR concentration 270 nM, RXRa partner concentration 90 nM)
Method in brief: as §1

[3] = system: LXRa homodimer (NR concentration 270 nM)
Method in brief: as §1

[4] = system: LXRb:RXRa (NR concentration 270 nM, RXRa partner concentration 90 nM)
Method in brief: as §1

[5] = system: LXRb homodimer (NR concentration 270 nM)
Method in brief: as §1

[6] = system: PPARa:RXRa (NR concentration 270 nM, RXRa partner concentration 90 nM)
Method in brief: as §1

[7] = system: PPARg:RXRa (NR concentration 180 nM, RXRa partner concentration 90 nM)
Method in brief: as §1

[8] = system: PPARg:RXRa 270nM:90nM, anti-RXR (NR concentration 270 nM, RXRa partner concentration 90 nM)
Method in brief: as §1

[9] = system: PPARg:RXRa 30nM:10nM, anti-RXR (NR concentration 30 nM, RXRa partner concentration 10 nM)
Method in brief: as §1

[10] = system: PPARg:RXRa 90nM:30nM, anti-RXR (NR concentration 90 nM, RXRa partner concentration 30 nM)
Method in brief: as §1

[11] = system: PPARg:RXRa DBDmut IVT, anti-RXR (DBD mutation: RXRa K156A/R161A, NR concentration 270 nM, RXRa partner concentration 90 nM)
Method in brief: as §1

[12] = system: PPARg:RXRa IVT, anti-PPARg (NR concentration 270 nM, RXRa partner concentration 90 nM)
Method in brief: as §1

[13] = system: PPARg DBDmut:RXRa IVT, anti-PPARg (DBD mutation: PPARg1 K132A/R137A, NR concentration 270 nM, RXRa partner concentration 90 nM)
Method in brief: as §1

[14] = system: PPARg DBDmut IVT, anti-PPARg (DBD mutation: PPARg1 K132A/R137A, NR concentration 270 nM)
Method in brief: as §1

[15] = system: PPARg homodimer (NR concentration 180 nM)
Method in brief: as §1

[16] = system: PXR:RXRa (NR concentration 270 nM, RXRa partner concentration 90 nM)
Method in brief: as §1

[17] = system: PXR homodimer (NR concentration 270 nM)
Method in brief: as §1

[18] = system: RARa:RXR (NR concentration 270 nM, RXRa partner concentration 90 nM)
Method in brief: as §1

[19] = system: RARa homodimer (NR concentration 270 nM)
Method in brief: as §1

[20] = system: RARb:RXRa (NR concentration 270 nM, RXRa partner concentration 90 nM)
Method in brief: as §1

Sequence | PBM binding z-score [1] | PBM binding z-score [2] | PBM binding z-score [3] | PBM binding z-score [4] | PBM binding z-score [5] | PBM binding z-score [6] | PBM binding z-score [7] | PBM binding z-score [8] | PBM binding z-score [9] | PBM binding z-score [10] | PBM binding z-score [11] | PBM binding z-score [12] | PBM binding z-score [13] | PBM binding z-score [14] | PBM binding z-score [15] | PBM binding z-score [16] | PBM binding z-score [17] | PBM binding z-score [18] | PBM binding z-score [19] | PBM binding z-score [20]
CTCGAAAGGTCGTGCTCAGGTGAGTAGACCAAAC | 5.65 | 3.86 | -0.195 | 3.08 | 0.0468 | 4.81 | 2.71 | 3.96 | 0.899 | 2.88 | 0.641 | 1.86 | 1.76 | 0.659 | 3.39 | 3.11 | -0.191 | 4.48 | -0.171 | 3.91
TCATATGGGTAATACAGGTGAAAGTCGGCATCTA | 0.355 | 1.4 | 0.0107 | 0.779 | -0.138 | 1.82 | 1.1 | 2.13 | 2.8 | 2.4 | 3.38 | 2.88 | 1.3 | 0.765 | 0.704 | 0.281 | -0.317 | 0.653 | 0.182 | 0.214
ATCTCTAGGTAAAGATAGTTCAGGGAATGCAAAT | 0.392 | 3.65 | 0.565 | 0.755 | 0.535 | 1.06 | 0.543 | 0.544 | 0.404 | 0.317 | 2.05 | 1.37 | 1.02 | 0.575 | 0.895 | 0.937 | 0.399 | 0.601 | 1.17 | 0.787
TAGCCTAGGTCGTGCGGGCCAGTATAGTGTCGGC | -0.111 | -0.0321 | -0.956 | -0.439 | -0.768 | 0.275 | -0.525 | -0.186 | -0.812 | -0.477 | -0.622 | 0.425 | -0.497 | -1.13 | -1.3 | -0.419 | -0.881 | -0.166 | -1.19 | 0.97
AGAACTAGGGCAATGAGTTGATAGCACGGGTGGC | -0.0132 | -0.254 | -0.285 | -0.631 | -0.61 | 2.48 | 4.11 | 3.2 | 1.29 | 2.41 | 7.38 | 6.72 | 1.02 | 0.615 | 0.447 | 0.226 | 0.366 | 0.000604 | 0.238 | 1.31
GGAACGAGGGGAAAGTTGATAGCATCTGTCGACG | -0.0769 | -0.0261 | -0.204 | 0.087 | 0.0705 | 2.88 | 4.27 | 6.01 | 3.53 | 6.53 | 1.59 | 1.99 | 0.258 | -1.07 | 0.339 | -0.114 | -0.142 | -0.0298 | 0.277 | 0.213
CCGAGTAGATTATGGGGCATTCAGGCAACGGTGA | 0.0957 | -0.0855 | -0.262 | 0.275 | -0.645 | 0.18 | 0.487 | 0.839 | 0.0845 | 0.412 | 0.855 | 1 | -0.628 | -0.679 | 0.156 | -0.457 | 0.0578 | -0.525 | -0.197 | 0.0647
